Assay outcomes as filed in PubChem.
Shown are actives, neighbours in structure and some others; about 2.1% of the full set was active somewhere.
KLF5 inh – KLF5 expression inhibitors, primary screen, DLD-1 cells, luminescence. DLD-1 KLF5 promoter-luciferase reporter. inhibition, % at 5 µM. 0.23% of 290,000 active;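 active = inhibition above a per-plate limit of that plate's mean compound inhibition plus 3 SD, cut at about 60% in these data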;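 note: higher means less KLF5 promoter-driven luciferase light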
APP 5UTR inh – inhibitors of APP translation via 5'UTR reporter, primary screen, APP 5'UTR luciferase, SH-SY5Y cells; SH-SY5Y APP 5'UTR-luciferase reporter, luminescence; inhibition, % at 2 µM; 0.82% of 190,000 active; AID 1285, 2008;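 active = inhibition above a set limit, derived from the sample mean plus 3 SD, cut at about 45% in these data; inconclusive = one replicate passes the limit while the other fails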
IEC-6 cytotox – cytotoxicity in IEC-6 intestinal epithelial cells, primary screen, cytotoxicity control for KLF5 inhibitor project, cell-based, luminescence | inhibition, % at 5 µM | AID 1825, 2009 | IEC-6 cytotoxicity, luminescence viability | 0.78% of 290,000 active
BaF3 tox – parental Ba/F3 cell viability inhibition, counter-screen for JAK2V617F inhibitor project, murine pro-B, CellTiter-Glo luminescence; CellTiter-Glo ATP luminescence; inhibition, % at 5.6 µM; 1.1% of 220,000 active; AID 1486, 2009;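 active = inhibition above a per-campaign cutoff, the mean inhibition of all tested compounds plus 3 SD, cut at about 27% in these data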
Ba/F3 V617F tox – reduced viability of JAK2V617F-dependent Ba/F3 cells, primary screen, JAK2V617F inhibitor project, cell-based, Ba/F3 EpoR-JAK2V617F, luminescence; 1.1% of 220,000 active; ATP luminescence; inhibition, % at 5.6 µM; AID 1446, 2008;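 active = inhibition above the campaign mean plus 3 SD over all tested compounds, cut at about 24% in these data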;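 note: cytokine-independent growth of Ba/F3 cells driven by EpoR plus mutant JAK2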
aSyn UTR inh – MLPCN primary screen, SNCA 5' untranslated region; inhibition, % (tested at 7.5 µM); 0.82% of 300,000 active; alpha-synuclein 5'UTR reporter, inhibitor activity; AID 1813, 2009; in the data active = inhibition above about 60%; inconclusive = no clear call, values can overlap the other calls;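 note: H4 neuroglioblastoma cells stably carrying SNCA 5'UTR luciferase fusion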
IEC-6 tox confirm – cytotoxic compounds in IEC-6 epithelial cells, confirmation, cytotoxicity control, cell-based, luminescence. shares compounds with IEC-6 cytotox. IEC-6 rat intestinal epithelial viability. inhibition, % at 5 µM. 63% of 1,900 active
Each line names hits and unclear results; the compound was inactive in the other large screens (follow-up assays come after a bar, where shown). Cut-off read from the data, not from the text of the source, unless noted: active = inhibition above about 22%; inactive = the rest.

O=C(Nc1ccc(Cl)cn1)c1cccc2ccccc12	IEC-6 cytotox 44 (no result: APP 5UTR inh, BaF3 tox, Ba/F3 V617F tox) | IEC-6 tox confirm 25
CC(C)c1ccc(NC(=O)Nc2cnccn2)cc1	IEC-6 cytotox 42 (no result: APP 5UTR inh, BaF3 tox, Ba/F3 V617F tox) | IEC-6 tox confirm inactive
Cc1ccc2oc(C(=O)NCc3ncc(C)[nH]3)c(C)c2c1	IEC-6 cytotox 33.8 (no result: APP 5UTR inh, BaF3 tox, Ba/F3 V617F tox) | IEC-6 tox confirm inactive
COc1cc2c(cc1OC)C(c1ccccc1)=NCC2	none
Clc1cccc(Cl)c1/C=C/c1ccn[nH]1	IEC-6 cytotox 27.0 (no result: APP 5UTR inh, BaF3 tox, Ba/F3 V617F tox) | IEC-6 tox confirm inactive
NS(=O)(=O)c1ccc(NC2=CC(=O)C(=O)c3ccccc32)cc1	none (no result: APP 5UTR inh, BaF3 tox, Ba/F3 V617F tox)
C1CCC(c2nn3c(-c4n[nH]c5c4CCC5)nnc3s2)CC1	aSyn UTR inh inconclusive
CN(C)c1ccc(/C=C/c2ccc3c4ccccc4ccc3[n+]2-c2ccccc2)cc1	APP 5UTR inh 83.2, IEC-6 cytotox 65.0, BaF3 tox 89.0, Ba/F3 V617F tox 100.8 (no result: aSyn UTR inh) | IEC-6 tox confirm 80.5
COc1cccc(N/C(C)=C/C(=O)c2ccc(Br)cc2)c1	none
CCOC(=O)Cn1c(=O)c2c(nc(Br)n2Cc2ccccc2)n(C)c1=O	none (no result: aSyn UTR inh)
OCc1nc2ccccc2n1Cc1c(F)cccc1Cl	none (no result: APP 5UTR inh)
Cc1ccc(NC(=O)CSc2n[nH]c(-c3ccccn3)n2)cc1	aSyn UTR inh inconclusive (no result: APP 5UTR inh, BaF3 tox, Ba/F3 V617F tox)
Cc1c(C(=O)N2CCOCC2)[nH]c2c1C(=O)CC(c1ccccc1Cl)C2 (configuration not stated)	APP 5UTR inh 85.0, IEC-6 cytotox 59.7, BaF3 tox 83.7, Ba/F3 V617F tox 85.0 | IEC-6 tox confirm 48.0
Cc1cc(C(=O)N/N=C/c2ccc3c(c2)OCO3)c2ccccc2n1	IEC-6 cytotox 39, BaF3 tox 52, Ba/F3 V617F tox 56 (no result: APP 5UTR inh) | IEC-6 tox confirm 35
O=C(O)c1ccc(Cl)c(S(=O)(=O)Nc2ccccc2C(=O)Nc2ccc(Cl)cc2)c1	none (no result: APP 5UTR inh, BaF3 tox, Ba/F3 V617F tox)
CN(C)CCn1c2ccccc2c2nc3ccc([N+](=O)[O-])cc3cc21	IEC-6 cytotox 82, BaF3 tox 71, Ba/F3 V617F tox 87, aSyn UTR inh 104 (no result: APP 5UTR inh) | IEC-6 tox confirm 51
CCC(=O)NC(c1ccc(C)cc1)c1ccc2cccnc2c1O (configuration not stated)	KLF5 inh 73.2, IEC-6 cytotox 60.9, aSyn UTR inh 80.9 (no result: APP 5UTR inh, BaF3 tox, Ba/F3 V617F tox) | IEC-6 tox confirm 82.3
O=C(O)c1ccc(N/N=C/c2cc3ccccc3nc2Cl)cc1	IEC-6 cytotox 22 (no result: APP 5UTR inh) | IEC-6 tox confirm 31
O=C(C1=NN[C@@H]2C(=O)N(c3ccccc3C(F)(F)F)C(=O)[C@H]12)c1ccc2ccccc2n1	IEC-6 cytotox 71, BaF3 tox 54, Ba/F3 V617F tox 76 | IEC-6 tox confirm inactive
O=C(Nc1nc(-c2ccccn2)cs1)C1CCCC1	IEC-6 cytotox 25 | IEC-6 tox confirm inactive
COc1ccc(Cc2nnc(SC(C)C(=O)Nc3ccc(F)cc3Cl)o2)cc1 (configuration not stated)	none (no result: KLF5 inh, APP 5UTR inh, IEC-6 cytotox, BaF3 tox, Ba/F3 V617F tox)
CCCc1nnc(NC(=O)C2CC(=O)N(C3CCCC3)C2)s1 (configuration not stated)	none (no result: APP 5UTR inh, BaF3 tox, Ba/F3 V617F tox)
Oc1cccc(-c2nc3ccccc3s2)c1	none
COc1cc2c(cc1OC)C(C)N(C(=O)Nc1ccccc1)CC2 (configuration not stated)	IEC-6 cytotox 63.0 (no result: APP 5UTR inh, BaF3 tox, Ba/F3 V617F tox) | IEC-6 tox confirm 50.2
CCOC(=O)c1c(C)[nH]c(C(=O)N2CCc3cc(OC)c(OC)cc3C2)c1C	none (no result: KLF5 inh, APP 5UTR inh, IEC-6 cytotox, BaF3 tox, Ba/F3 V617F tox)
Cc1cc(=O)oc2cc(OCCc3ccccc3)ccc12	IEC-6 cytotox 44 (no result: APP 5UTR inh, BaF3 tox, Ba/F3 V617F tox) | IEC-6 tox confirm 22
COc1ccc(CNC(=O)C/C(C)=N/NC(=O)c2cc(OC)cc(OC)c2)cc1	IEC-6 cytotox 77 (no result: APP 5UTR inh, BaF3 tox, Ba/F3 V617F tox) | IEC-6 tox confirm inactive
Cc1ccc(N=Nc2c(N)[nH]n3c(=O)cc(C)nc23)cc1	IEC-6 cytotox 22.4 | IEC-6 tox confirm inactive
CC(C)(C)C(=O)Cn1ncc(Br)c(Br)c1=O	APP 5UTR inh 93.7, IEC-6 cytotox 29.4 | IEC-6 tox confirm inactive
